FBW7 act: FBW7 E3 ligase activators, primary screen, biochemical, AlphaScreen, human; normalized activity (activation), % at 26.1 µM; AlphaScreen FBW7–phospho-cyclin E peptide binding, activator screen; 650,000 compounds, 0.13% hits; in the data active = normalized activity above about 1.9%;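 note: purified mutant Fbw7 with reduced substrate affinity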
Target sequence (Q969H0 whole entry, looked up): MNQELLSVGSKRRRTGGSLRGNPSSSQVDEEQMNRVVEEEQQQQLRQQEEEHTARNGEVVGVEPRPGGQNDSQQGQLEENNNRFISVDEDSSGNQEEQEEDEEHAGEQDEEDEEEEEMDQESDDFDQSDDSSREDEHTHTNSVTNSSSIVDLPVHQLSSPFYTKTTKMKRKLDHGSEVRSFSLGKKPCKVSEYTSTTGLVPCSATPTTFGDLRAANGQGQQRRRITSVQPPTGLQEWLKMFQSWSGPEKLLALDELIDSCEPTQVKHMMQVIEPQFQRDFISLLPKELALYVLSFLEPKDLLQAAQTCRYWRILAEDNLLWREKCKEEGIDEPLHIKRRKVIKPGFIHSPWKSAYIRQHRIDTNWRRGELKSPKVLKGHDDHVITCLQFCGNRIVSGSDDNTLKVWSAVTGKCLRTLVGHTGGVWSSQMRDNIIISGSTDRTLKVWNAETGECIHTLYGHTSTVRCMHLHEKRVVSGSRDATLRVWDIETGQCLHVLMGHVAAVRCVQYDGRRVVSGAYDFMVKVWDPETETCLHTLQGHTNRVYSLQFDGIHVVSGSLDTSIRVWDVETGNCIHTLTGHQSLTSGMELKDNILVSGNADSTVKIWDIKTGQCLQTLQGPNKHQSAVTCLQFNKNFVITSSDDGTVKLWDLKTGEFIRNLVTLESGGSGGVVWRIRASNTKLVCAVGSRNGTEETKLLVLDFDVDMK
MITF primary: MITF inhibitors, primary screen, biochemical, AlphaScreen, human; Microphthalmia-associated transcription factor (Homo sapiens), O75030; AlphaScreen MITF homodimerization, bead proximity signal; inhibition, % at 2.6 µM; 650,000 compounds, 0.91% hits; AID 1259374, 2018; in the data active = inhibition above about 50%;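 note: 0% = vehicle wells with protein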
GPR151 ag: activators of human GPR151, primary screen, cell-based, PathHunter beta-arrestin, luminescence; PathHunter beta-arrestin GPR151 cells; 650,000 compounds, 1% hits; G-protein coupled receptor 151 (Homo sapiens), Q8TDV0; AID 1508602, 2020; activation, % at 11.2 µM; in the data active = activation above about 4.9%;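 note: 0% = median of compound wells and 100% = cells with positive control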
TEAD-YAP inh: TEAD-YAP interaction inhibition, primary screen, TEAD-YAP interaction inhibitor project, luminescence, HEK-TIYL cells; inhibition, % at 9.12 µM; AID 1259422, 2018; TEAD-Gal4/YAP UAS-luciferase luminescence; 640,000 compounds, 1.4% hits; in the data active = inhibition above about 32%;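 note: 0% = median of test compound wells and 100% = reference inhibitor wells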
* hit, by the source's call; ! = a repeat was not active. Only some compounds are listed: those with a hit (about 3.5% of all), similar ones and a draw of the others.

COc1ccc(C(=O)N/N=C/c2ccc(O)cc2O)cc1 was read as FBW7 act 0, MITF primary 48, GPR151 ag -1 and TEAD-YAP inh 8.
Screening COc1ccc(C2C=C(c3ccc(C)cc3)Nc3ncnn32)cc1OC (centres undefined) returned FBW7 act 0, MITF primary 11, GPR151 ag 0 and TEAD-YAP inh 54*.
For CCOc1ccc(/C=N\NC(=O)c2ccccn2)cc1 the results were FBW7 act 0, MITF primary 18, GPR151 ag -6 and TEAD-YAP inh 36*.
Screening CC(C)N(C(=O)Cn1nc(-c2cccnc2)oc1=O)C(C)C returned FBW7 act 0, MITF primary 11, GPR151 ag -1 and TEAD-YAP inh 0.
`CCCCCCN1C(=O)NC(=O)/C(=C\c2ccc(O)c(OC)c2)C1=O` gave FBW7 act 0, MITF primary -1, GPR151 ag 0 and TEAD-YAP inh -2.
`CS(=O)(=O)Nc1ccc(-c2cnc3cccc(Nc4cncnc4)c3c2)cc1` gave FBW7 act 0, MITF primary 3, GPR151 ag -2 and TEAD-YAP inh -25.
CC(=O)Oc1ccc2c(=O)c(Oc3ccccc3)c(C(F)(F)F)oc2c1 was read as FBW7 act 1, MITF primary -1, GPR151 ag 0 and TEAD-YAP inh -10.
For CCOc1ccc(Nc2cc(C)nc3ccc(OC)cc23)cc1 the results were FBW7 act 0, MITF primary 11, GPR151 ag 1 and TEAD-YAP inh 12.
Screening CC(=O)c1cccc(-c2nc(NCc3nc4ccccc4[nH]3)c3ncn(-c4ccsc4)c3n2)c1 returned FBW7 act 2, MITF primary 7, GPR151 ag -1 and TEAD-YAP inh 69*.
`Nc1nc(NCc2ccccc2)cc(Nc2ncccn2)n1` gave FBW7 act 0, MITF primary 0, GPR151 ag 3 and TEAD-YAP inh 3.
`CCOC(=O)c1sc(N/N=C/c2ccccc2O)nc1C` gave FBW7 act 0, MITF primary 7, GPR151 ag 1 and TEAD-YAP inh 49*.
O=C1C2C3CCC(O3)C2C(=O)N1c1cccc([N+](=O)[O-])c1 (centres undefined) was read as FBW7 act 0, MITF primary -8, GPR151 ag 1 and TEAD-YAP inh 0.
CCOC(=O)[C@@H]1Nc2ccc(C(=O)O)cc2[C@@H]2C=CC[C@H]12 was read as FBW7 act -1, MITF primary 74*, GPR151 ag -1 and TEAD-YAP inh 0.
`COc1ccc(C(=O)N/C(=C/c2cccc([N+](=O)[O-])c2)C(=O)Nc2ccccc2Cl)c(Cl)c1` gave FBW7 act 0, MITF primary 2, GPR151 ag 0 and TEAD-YAP inh -4.
Screening O=C(N1CCCCCC1)N1c2ccccc2C=Cc2ccccc21 returned FBW7 act 0, MITF primary 5, GPR151 ag 0 and TEAD-YAP inh 36*.
`CCC(C)(C)c1ccc(OCCCC[n+]2cccc(C)c2C)c(C(C)(C)CC)c1` gave FBW7 act 0, MITF primary -15, GPR151 ag 1 and TEAD-YAP inh 88*.
Cc1nc(NCc2ccc(F)cc2)c2c(C)c(C)sc2n1 was read as FBW7 act 0, MITF primary 8, GPR151 ag 1 and TEAD-YAP inh 35*.
N#Cc1c(N)nc2c(c1-c1sc(Cl)cc1Cl)CCCC2 was read as FBW7 act 0, MITF primary -5, GPR151 ag 0 and TEAD-YAP inh -1.
Screening Cc1nc(CN2CCN(C(=O)CCl)CC2)cs1 returned FBW7 act 0, MITF primary 4, GPR151 ag 4 and TEAD-YAP inh 48*.
For CC(Nc1ccccc1)C(=O)N1CCc2ccccc21 (centres undefined) the results were FBW7 act 0, MITF primary 9, GPR151 ag -1 and TEAD-YAP inh -24.
For CCn1cc(/C=C/C(=O)c2ccc(O)cc2)c(C)n1 the results were FBW7 act 0, MITF primary 7, GPR151 ag 0 and TEAD-YAP inh 86*.
Screening O=C(c1ccc2cncc(-c3ccccc3)c2n1)N1CCC(O)CC1 returned FBW7 act -1, MITF primary 6, GPR151 ag 0 and TEAD-YAP inh 51*.
For COc1cc(CN2CCNC(=O)C2CC(=O)N2CCN(CC3CC3)CC2)cc(OC)c1 (centres undefined) the results were FBW7 act 0, MITF primary 1, GPR151 ag -1 and TEAD-YAP inh -1.
c1cn(-c2ccc(Nc3nccc(Nc4ccc5c(c4)OCO5)n3)cc2)cn1 was read as FBW7 act 0, MITF primary 10, GPR151 ag 2 and TEAD-YAP inh 36*.
`O=C(O)CN1C(=O)C2CC=CCC2C1=O` (centres undefined) gave FBW7 act 1, MITF primary -4, GPR151 ag 1 and TEAD-YAP inh -7.
Screening COc1cccc(CC2(C3CCN(Cc4cccnc4)CC3)NC(=O)N(C)C2=O)c1 (centres undefined) returned FBW7 act 0, MITF primary -5, GPR151 ag 1 and TEAD-YAP inh -2.
For NC(=O)c1ccccc1NC(=O)c1ncoc1-c1ccc(Cl)cc1 the results were FBW7 act 0, MITF primary 5, GPR151 ag 0 and TEAD-YAP inh -8.
Screening O=c1c(-c2ccc(O)cc2)coc2cc(OC3OC(CO)C(O)C(O)C3O)ccc12 (centres undefined) returned FBW7 act 0, MITF primary -2, GPR151 ag -3 and TEAD-YAP inh 54*.
Screening CCCCC(=O)NC(=S)Nc1ccc(N2CCN(C)CC2)cc1 returned FBW7 act 0, MITF primary 22, GPR151 ag 2 and TEAD-YAP inh -14.
CNC(=O)c1ccc2cnc(Nc3ccc(-n4cnc(N5CCOCC5)n4)cc3)nc2c1 was read as FBW7 act 0, MITF primary 37, GPR151 ag 1 and TEAD-YAP inh 55*.
Screening COCc1ccc(-c2ccc(OC3CCNCC3)cc2)cc1 returned FBW7 act 0, MITF primary -5, GPR151 ag 0 and TEAD-YAP inh 38*.
`CC(CCc1ccccc1)NCc1c(C(=O)O)[nH]c2ccccc12` (centres undefined) gave FBW7 act 0, MITF primary -1, GPR151 ag 0 and TEAD-YAP inh -12.
Screening CN1CCN(C/C=C/c2ccc(N(C)C)cc2)CC1 returned FBW7 act 0, MITF primary 68*, GPR151 ag 0 and TEAD-YAP inh 6.
For O=c1[nH]c(CSCc2ccccc2)nc2ccccc12 the results were FBW7 act 0, MITF primary -5, GPR151 ag 4 and TEAD-YAP inh 2.
COc1ccc(C(=O)NC(=S)Nc2cccc(NC(=O)c3ccco3)c2)cc1 was read as FBW7 act 0, MITF primary 9, GPR151 ag -1 and TEAD-YAP inh 33*.
